# Whole data set: some 110,000 compounds, median “z-score” near -0.1, cut for the highest 2% near 2. Many of the other results were omitted from the sample, so the highest values are more common in it than they were. Active and inactive are the calls of the source.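 The calls were made as follows: active = z-score in the third read window above 3 or below -3; inactive = the rest.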
# Biological target: Metabotropic glutamate receptor 8 (Rattus norvegicus) (UniProt P70579)
# Test: rat mGluR8 modulators via GIRK flux, primary screen, cell-based, thallium flux, HTS (AID 488969)
# Details: HEK293 rat mGluR8, GIRK (G protein-gated inwardly rectifying potassium channel) thallium flux, FluoZin2; at 10 µM; stronger effect = higher value; submaximal glutamate (EC20) added with thallium
# Chain of Metabotropic glutamate receptor 8 (Rattus norvegicus) (P70579 whole entry, looked up): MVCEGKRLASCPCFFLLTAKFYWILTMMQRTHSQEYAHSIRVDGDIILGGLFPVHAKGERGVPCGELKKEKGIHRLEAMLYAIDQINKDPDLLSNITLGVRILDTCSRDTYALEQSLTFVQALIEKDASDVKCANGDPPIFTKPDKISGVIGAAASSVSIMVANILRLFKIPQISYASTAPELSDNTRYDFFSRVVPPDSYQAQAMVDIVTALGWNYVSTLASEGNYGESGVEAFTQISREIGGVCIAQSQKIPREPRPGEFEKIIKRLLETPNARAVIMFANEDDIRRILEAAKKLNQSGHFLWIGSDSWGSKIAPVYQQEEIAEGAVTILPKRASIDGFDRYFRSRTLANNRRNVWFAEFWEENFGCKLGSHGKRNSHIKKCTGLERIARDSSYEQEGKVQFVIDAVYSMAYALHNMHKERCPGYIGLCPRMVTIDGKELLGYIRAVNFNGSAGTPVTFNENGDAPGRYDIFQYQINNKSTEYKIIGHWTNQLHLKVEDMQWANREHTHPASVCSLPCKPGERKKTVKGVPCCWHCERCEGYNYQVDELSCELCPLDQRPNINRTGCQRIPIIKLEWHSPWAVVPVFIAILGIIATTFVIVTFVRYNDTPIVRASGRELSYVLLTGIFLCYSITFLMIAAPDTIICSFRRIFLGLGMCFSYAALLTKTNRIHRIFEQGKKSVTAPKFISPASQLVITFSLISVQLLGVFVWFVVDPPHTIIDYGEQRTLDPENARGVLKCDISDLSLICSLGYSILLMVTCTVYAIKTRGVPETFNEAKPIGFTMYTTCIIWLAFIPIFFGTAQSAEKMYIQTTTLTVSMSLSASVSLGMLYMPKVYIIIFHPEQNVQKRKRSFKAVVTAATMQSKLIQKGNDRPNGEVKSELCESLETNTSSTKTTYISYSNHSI
row,Compound,z-score
1,O=C(c1ccccc1)N1CCc2ccccc21,0.518
2,O=C(Oc1c(Cl)cc(Cl)c2cccnc12)c1cccs1,2.7
3,CCOC(=O)c1cc(NC(=O)N(C(C)C)C(C)C)c(C)nc1C,0.0304
4,Cc1ccc(C(=O)N/N=C(/CC(=O)c2cccs2)C(F)(F)F)cc1,7.05 (active)
5,CC(C)(C)c1n[nH]c(=S)n(/N=C/c2cccs2)c1=O,0.25
6,CN(C)C(=O)c1ccc(Oc2ccc(C(=O)N(C)C)cc2)cc1,2.6
7,N#Cc1c(-c2ccncc2)c2c([nH]c1=S)CCCC2,-0.164
8,O=C1CC(c2ccc(S(=O)(=O)Nc3cc(C(F)(F)F)cc(C(F)(F)F)c3)cc2)CN1 (stereo not drawn),0.112
9,CC1=C(C(=O)OCC2CCCO2)C(c2ccc(C)o2)C2=C(CC(c3ccc(F)cc3)CC2=O)N1 (stereo not drawn),-3.31 (active)
10,CCn1c(SCC(=O)Nc2ccc(N3CCOCC3)c(Cl)c2)nnc1-c1ccc(N)cc1,2.78
11,O=C1Nc2ccccc2C12OCCO2,-0.0845
12,CCCN1CCN(C(=S)Nc2ccccc2C(F)(F)F)CC1,2.17
13,CCOC(=O)C1=C(c2ccccc2)OC(N)=C(C#N)C1C1CCCCC1 (stereo not drawn),-0.435
14,CC12CC(NC(=O)N1c1cccc(C(=O)N3CCN(c4ccccc4)CC3)c1)c1ccccc1O2 (stereo not drawn),-0.354
15,Cc1cc(C)c(S(=O)(=O)c2ccccc2C)c(Cl)n1,-0.119
16,c1ccc(-c2nc(-c3ccncc3)no2)cc1,-0.104
17,CC(=O)Nc1ccc(SCC(=O)c2cc(C)n(CC(F)(F)F)c2C)cc1,0.0826
18,CCOCCCn1c(SCC(=O)/C(C#N)=C(\C)N)nc2ccccc2c1=O,-0.243
19,O=C(c1cc(Cl)ccc1[N+](=O)[O-])n1cnc2ccccc21,-0.721
20,CN1CCN(C(=O)CN(c2cc(C(F)(F)F)ccc2Cl)S(C)(=O)=O)CC1,2.63
21,O=C(CSc1nnnn1-c1cccnc1)Nc1ccc(OCc2ccccc2)cc1,-0.183
22,COC(=O)N/N=C/c1ccc(OCCSc2ccc(Cl)cc2)c(OC)c1,0.427
23,CN(Cc1cccs1)C(=O)CCc1ccc(S(=O)(=O)N2CCOCC2)cc1,0.00198
24,CCOC(=O)c1c(C)[nH]c(C(=O)COC(=O)CNC(=O)c2ccc(Cl)cc2)c1C,5.97 (active)

row,Compound,z-score
1,Fc1cc(Br)ccc1NC(=S)Nc1ccccc1,0.843
2,C=CCN(CC=C)C(=S)NC(=O)c1ccc(OC)c(Br)c1,15.4 (active)
3,CCc1ccc2nc(Nc3nc(COC)cc(=O)[nH]3)nc(C)c2c1,2.69
4,Cc1cc(NC(=O)C2C3C(=O)N(Cc4ccc(Cl)cc4)C(C(=O)NCc4ccccc4)C34C=CC2(C)O4)no1 (stereo not drawn),0.193
5,COc1ccc(NC(=O)Nc2ncn(Cc3cccc(C(F)(F)F)c3)n2)cc1OC,0.0572
6,COC(=O)c1sccc1NC(=O)COc1ccc(Cl)cc1Cl,-0.26
7,COc1ccccc1OCC(=O)NNC(=S)NC(=O)c1ccco1,0.0517
8,Cc1ccc(C(=O)NNc2nc3ccccc3nc2C(F)(F)F)cc1,5.19 (active)
9,CCOC(=O)C(CC)n1cnc2c(nnn2-c2ccc(OC)cc2)c1=O (stereo not drawn),4.43 (active)
10,N#CCCn1cc(/C=N/O)c(-c2ccccc2)n1,0.0606
11,CCOC(=O)c1ccccc1NC(=O)Cc1ccccc1OC,-0.663
12,C(=C\c1cccc2ccccc12)/c1nnc(-c2cccs2)o1,-0.201
13,CCC(=O)c1c[nH]c(C(=O)NCCCN2CCOCC2)c1,-0.121
14,Oc1[nH]c2c(Cl)cc(Cl)cc2c1N=NC(=S)NCC1CCCO1 (stereo not drawn),7.5 (active)
15,COc1ccc(/C=C/C(=O)Nc2nc(N)n(-c3ccccc3)n2)cc1,-0.0927
16,CSc1nc(Sc2cccc(Cl)c2)c2ccccc2n1,0.093
17,c1coc(Cn2c(SCc3nc4ccccc4[nH]3)nnc2-c2cccs2)c1,-0.59
18,C[C@H](C(=O)C=[N+]=[N-])N1C(=O)c2ccccc2C1=O,-0.275
19,O=C(Nc1ccc(SC(F)F)cc1)C12CCC(CC1)C2,3.38 (active)
20,C=CCN(CC=C)C(=S)NC(=O)/C=C/c1ccc(C)cc1,4.57 (active)
21,CCn1ncc(Cl)c1C(=O)NC(C)c1ccccc1 (stereo not drawn),0.00989
22,CCOC(=O)C(NC(=O)CC)(Nc1nc2c(s1)CCCC2)C(F)(F)F (stereo not drawn),-0.0129
23,CN1CCN(Cc2cc(Cl)c3cccnc3c2OC(=O)c2cccs2)CC1,0.273
24,Cc1[nH]n(-c2ccc(Cl)cc2)c(=O)c1/C=N/c1nnc(-c2ccccc2)s1,8.81 (active)

row,Compound,z-score
1,CN(c1ccc(C(=O)NCCSCc2ccco2)cc1)S(C)(=O)=O,-0.396
2,O=C(CSc1n[nH]c(-c2ccco2)n1)Nc1sc2c(c1C(=O)Nc1ccccc1)CCCC2,-0.294
3,COc1nc(NCCc2ccc(OC)c(OC)c2)nc(OC)n1,-0.163
4,COc1ccc(C(=O)NC(=S)Nc2nc(C)c(C(=O)N(C)C)s2)cc1,-0.0547
5,O=C(/C=C/c1cccc2ccccc12)NCCC1=CCCCC1,-0.101
6,C=CCNC(=S)Nc1sc2c(c1C(=O)OCC)CC(C)(CC)OC2 (stereo not drawn),2.22
7,CNC(=O)CCSc1ccc(C)cc1,1.02
8,CCC(=O)Nc1cccc(NC(=S)NC(=O)c2ccc(Cl)cc2Cl)c1,0.0528
9,CCCn1c(=N)n(CC(=O)OCC)c2ccccc21,-0.118
10,Cc1cccc(OCC(=O)Nc2nc3ccc([N+](=O)[O-])cc3s2)c1C,-0.12
11,O=C(/C=C/c1ccccn1)c1ccc(Br)cc1O,-0.442
12,Cc1ccccc1Nc1nc(-c2ccccc2)c(C(=O)Nc2cccnc2)s1,0.177
13,CCN(CC)CCCn1c(=S)[nH]c2cc(Cl)ccc2c1=O,4.1 (active)
14,CC(C)(C)NC(=O)C(c1ccncc1)N(C(=O)Cn1nnc(-c2cccs2)n1)C1CCCCC1 (stereo not drawn),-0.081
15,Cc1ccc(-c2nn(C)c(=O)c3ccccc23)cc1CNS(C)(=O)=O,-0.0971
16,CCOC(=O)Nc1cccc(NC(=O)c2cc(OC)cc(OC)c2)c1,-0.454
17,O=C(NNC(=O)c1ccccc1Br)c1ccc(Cl)cc1,0.075
18,O/N=C/c1cc(Br)ccc1OCc1ccc(F)cc1,-0.142
19,COc1ccccc1NC(=O)c1cc(C(=O)Nc2ccccc2OC)cc(N2C(=O)CCC2=O)c1,4.66 (active)
20,Cc1ccc2nc(-c3ccc(N4C(=N)SC5CS(=O)(=O)CC54)cc3)sc2c1 (stereo not drawn),2.09
21,Clc1ncnc2scc(C3COc4ccccc4O3)c12 (stereo not drawn),-0.228
22,Cc1cccc(NC(=O)c2cccs2)n1,0.965
23,CCOC(=O)c1c(C)n(C)c2ccc(OCC(O)CN(CC)CC)cc12 (stereo not drawn),0.554
24,Cn1c(=O)c2c(nc(SCc3ccccc3)n2Cc2ccc(Cl)cc2)n(C)c1=O,-0.333

row,Compound,z-score
1,N#C/C(=C\c1ccccc1)C(=O)Nc1cc(S(=O)(=O)N2CCOCC2)ccc1N1CCCC1,-0.0157
2,O=c1oc2c(CN3CCOCC3)c(O)ccc2c2c1CCC2,0.00993
3,N#Cc1ccc(-n2c(-c3ccccc3)nnc2-c2ccccc2)cc1C#N,0.19
4,Cc1ccc(-c2cn(-c3ccccc3)c(SCC(=O)NC3CCS(=O)(=O)C3)n2)cc1C (stereo not drawn),3.44 (active)
5,O=C(O)C1CCN(C(=O)c2ccccc2Cl)CC1,-0.551
6,CC1(C)CC(=O)c2sc(NC(=O)CN3C(=O)CCC3=O)nc2C1,2.59
7,CCOc1ccc2c(c1)C(C)=CC(C)(C)N2C(=O)Nc1ccccc1F,-0.0976
8,O=C(C[n+]1ccc2ccccc2c1)Nc1cc(C(F)(F)F)ccc1Cl,-0.746
9,COc1ccc(NC(=O)c2ccco2)cc1NC(=O)c1ccc(C)cc1,-0.304
10,Cc1cc(C)n2nc(C(=O)OCC(=O)Nc3ccc4c(c3)OC(F)(F)O4)nc2n1,-0.0308
11,Cn1c(-c2ccccc2)cccc1=O,0.333
12,CC(C(=O)N1c2ccccc2CCc2ccccc21)n1nnc(-c2ccc(N(C)C)cc2)n1 (stereo not drawn),0.255
13,O=C(Cc1ccccc1)Nc1nc2ccccc2s1,0.548
14,O=C(CSc1nc2cc(Cl)ccc2s1)NCc1ccc2c(c1)OCO2,-0.0385
15,Cc1cs/c(=N\N=C\c2cccc([N+](=O)[O-])c2)n1Cc1ccco1,5.13 (active)
16,CC1CC1C(=O)OCC(=O)Nc1ccc(N=Nc2ccccc2)cc1 (stereo not drawn),0.616
17,COc1cc(/C=N/NC(=O)C(=O)Nc2ccccn2)ccc1O,-0.198
18,CCc1ccc(OCC(=O)NC(=S)Nc2ccc(F)cc2)c(Br)c1,0.182
19,CO/N=C/NC(=O)c1c(OC)ccnc1Oc1cccc(C(F)(F)F)c1,0.0176
20,COC(=O)COc1cc(Br)c(/C=C2/SC(=O)N(CC(=O)N3CCCC3)C2=O)cc1OC,0.0962
21,CNC(=S)NNC(=O)Cc1ccc(O)cc1,0.306
22,O=C(CCCCCNS(=O)(=O)c1ccc(Br)cc1)NCCN1CCOCC1,0.263
23,C=CCn1c(=S)[nH]c2ccc(Br)cc2c1=O,15 (active)
24,C=CCn1c(=S)[nH]c2ccccc2c1=O,13.6 (active)

row,Compound,z-score
1,COc1ccc(NC(=O)NC23CC4CC(CC(C4)C2)C3)cc1OC,-0.136
2,O=C(c1ccccc1)C(Sc1ncn[nH]1)c1ccccc1 (stereo not drawn),-0.672
3,COc1ccc(-n2c(SCCC(=O)O)nnc2-c2ccncc2)cc1,0.658
4,CC1=C(CC/C(C)=N/NC(N)=S)C(C)(C)CCC1,1.85
5,CCc1nnc(NS(=O)(=O)c2ccc(NC(=S)NC(=O)c3ccc(Br)cc3)cc2)s1,-1.21
6,CCC(=O)Nc1ccc(Cl)c(NC(=O)C(C)C)c1,0.418
7,CN(C(=O)c1ccccn1)c1nnc(-c2cnccn2)s1,-0.729
8,Cc1cccc(C(=O)Nc2nc(C)c(C(=O)Nc3ccc4c(c3)CCC4)s2)c1,-0.0981
9,CCc1ccc(N2C(=O)C(Cl)=C(N3CCOCC3)C2=O)cc1,-0.428
10,COc1cccc(OCC(=O)NNC(=O)c2ccc(-c3ccccc3)cc2)c1,0.902
11,COc1ccc2c(c1)c1nc3ccccc3nc1n2Cc1ccc(OC(C)C)c(OC)c1,-0.644
12,O=C(/C=C/c1ccc(F)cc1)c1ccccc1Br,-0.272
13,COc1ccccc1NC(=O)c1cccnc1,0.226
14,CCOP(=O)(OCC)C(Nc1ccccn1)c1ccc(F)cc1 (stereo not drawn),-0.18
15,Cc1cccc(C(=O)NC(=S)Nc2ccccc2C(F)(F)F)c1,3.38 (active)
16,OC(CN1C2=NCCCN2c2ccccc21)c1ccc(Cl)cc1 (stereo not drawn),0.782
17,Cc1ccc2cc(CN(Cc3ccco3)C(=O)c3ccccc3)c(=O)[nH]c2c1C,-0.385
18,O=C(Cn1nnc(-c2ccccc2)n1)Nc1ccc2c(c1)OCO2,0.199
19,CS(=O)(=O)N1CCN(c2ccccc2NC(=O)c2cccc3ccccc23)CC1,-0.227
20,NC(=S)N=Nc1c(O)[nH]c2ccc(F)cc12,1.48
21,Cc1[nH]c2ccccc2c1NC(=O)CN1CCN(Cc2ccc3c(c2)OCO3)CC1,-0.288
22,CS(=O)(=O)N(CC(=O)NCCSc1ccccc1)c1ccc2c(c1)OCO2,1.46

# Source: PubChem BioAssay AID488969 (Vanderbilt High Throughput Screening Facility, 2010)
